Measurements from PubChem BioAssay (EPA / NIEHS).
Activity calls are given as the source filed them. Rule for the calls: active = hit-call score of the fitted dose curve at least 0.9, where 1 is the maximum; inactive = score below 0.9.

read-out: Cyclin D2 (CCND2), CCND2 (gene 894); experiment: LTEA_HepaRG_CCND2: Life Technologies and Expression Analysis (LTEA) Assay for Cyclin D2 (CCND2) using HepaRG (AID 2283449); details: mRNA level, 48 h; actives raise or lower the signal;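 note: CCND2 transcript measured by TaqMan qRT-PCR and normalised to three housekeeping genes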
In short: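 Differentiated human HepaRG cells were exposed for 48 h in serum-free induction medium to eight half-log concentrations topping at 100 uM (0.5% DMSO vehicle). CCND2 mRNA was quantified by TaqMan qRT-PCR, normalised to ACTB, GAPDH and POLR2A, and fitted bidirectionally against DMSO.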

outcome, inactive:
O=C(O)Cn1c(=O)n(Cc2ccc(Br)cc2F)c(=O)c2ccc(Cl)cc21
O=c1c(-c2ccc(O)cc2)coc2cc(O)cc(O)c12
Cc1c2ccccc2c(C)c2c1ccc1ccccc12
CCCCCCCCOC(=O)c1cc(O)c(O)c(O)c1
O=CCCCC=O
Cc1cc2c(cc1C(F)(F)F)N(C(=O)Nc1ccc(Oc3cccnc3C)nc1)CC2
CC(C)(C)c1cc(/C=C2\SC(N)=NC2=O)cc(C(C)(C)C)c1O
NCc1cccc(C2CCN(C(=O)c3ccc(C#Cc4ccccc4F)o3)CC2)c1
NC(=O)c1nc(-c2cccc(-c3cc(F)ccc3OCC(F)(F)C(F)(F)F)c2)n[nH]1
Cc1occc1C(=O)Nc1ccc(C(=O)N2CCC(F)(F)/C(=C\C(=O)N3CCC(N4CCCCC4)CC3)c3ccccc32)cc1
COc1cc(C(=O)NC2CCN(C)CC2)ccc1Nc1ncc2c(n1)N(C1CCCC1)CC(F)(F)C(=O)N2C
CCCCCCCCCCCC[N+](C)(C)C
Cc1ccc2oc(CN(Cc3ccccc3)C(=O)Nc3c(F)cc(F)cc3F)c(-c3ccc(Cl)cc3)c2c1
CCCCCCCCCCCO
COCC(C)OCC(C)OCC(C)O (stereo not given)
CN(C[C@@H](CC[N+]12CCC(C3CCCCC3)(CC1)CC2)c1ccc(Cl)c(Cl)c1)C(=O)c1cc(C(F)(F)F)cc(C(F)(F)F)c1
CCCCOC(=O)CC(CC(=O)OCCCC)(OC(C)=O)C(=O)OCCCC
O=C(O)c1ccccc1C(=O)OCc1ccccc1
CN1C(=O)CC[C@H]1c1cccnc1
CC(=O)N1CCN(c2ccc(OC[C@H]3CO[C@](Cn4ccnc4)(c4ccc(Cl)cc4Cl)O3)cc2)CC1
O=C1c2ccccc2C(=O)N1CCc1noc(-c2ccc(CN3CCCCCC3)s2)n1
OC12N=C(c3ccccc3)SC1Cc1cc(Cl)ccc12 (stereo not given)
C[C@]12CC[C@@H]3c4ccc(O)cc4CC[C@H]3[C@@H]1CC[C@H]2O
COc1cccc([C@H](O)C2CCN(CCc3ccc(F)cc3)CC2)c1OC
CN(C)c1ccc(C(=C2C=CC(=[N+](C)C)C=C2)c2ccc(N(C)C)cc2)cc1
CN1C(=O)N(c2ccccc2Br)Cc2cnc(Nc3ccc4c(c3)OCC(CO)O4)nc21 (stereo not given)
Oc1ccc2ccccc2c1
CCCCCCCC[Si](OCC)(OCC)OCC
Clc1cc(Cl)c2c(c1)N=C1CCCCCN1C2
Clc1ccccc1C(c1ccccc1)(c1ccccc1)n1ccnc1
CC(C)(O)c1ccc(CNC(=O)c2cccnc2Oc2ccc3nonc3c2)cc1
O=C1CCC(C2CCCCC2)CC1
CC(C)(c1cc(Br)c(O)c(Br)c1)c1cc(Br)c(O)c(Br)c1
O=C(O)Cc1cc(I)c(Oc2ccc(O)c(I)c2)c(I)c1
CCCCCCCCN(C)CCCCCCCC
